Outcome and AC50 data for seven molecules are collected here from PubChem BioAssay (EPA / NIEHS).

A short description of test [1]: ATG_PBREM_CIS: Attagene CIS-FACTORIAL HepG2 Assay for human Phenobarbital-responsive Enhancer Module (PBREM) (AID 2282955). The following applies: HepG2 PBREM cis-reporter, Attagene multiplexed transcription; actives raise or lower the signal. Put shortly: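 Fluorescence of labelled reporter cDNA fragments, resolved by capillary electrophoresis, gives mRNA induction in transfected HepG2 cells treated for 24 h; DMSO serves as negative control and baseline.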

Test [2] addresses Paired box protein Pax-6 (Homo sapiens) (UniProt P26367). As to the kind of experiment: ATG_Pax6_CIS: Attagene CIS-FACTORIAL HepG2 Assay for human Paired Box 6 (PAX6) (AID 2282956). The note with it: HepG2 CIS-FACTORIAL PAX6 reporter transcription, RNA readout; actives raise or lower the signal. The method, boiled down:
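Multiplexed cis-reporter HepG2 system; 24 h treatment; reporter mRNA read by RT-PCR/CE fluorescence; bidirectional fit vs DMSO.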

Test [3] can be described thus: ATG_PXRE_CIS: Attagene CIS-FACTORIAL HepG2 Assay for human Pregnane X Receptor Element (PXRE) (AID 2282957). The following applies: HepG2 Attagene CIS-FACTORIAL PXRE reporter, mRNA; actives raise or lower the signal. Put shortly:
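Cells: HepG2, transiently transfected reporter units under cis promoter control. Exposure: 24 h. Detection: reporter mRNA via RT-PCR/CE fluorescence; bidirectional fitting, DMSO-referenced.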

Test [4] is described as follows: ATG_PPRE_CIS: Attagene CIS-FACTORIAL HepG2 Assay for human Peroxisome Proliferator-activated Response Element (PPRE) (AID 2282958). The following applies: HepG2 PPRE cis-element reporter, Attagene transcription factor profiling; actives raise or lower the signal. Put shortly: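 Cells are first transfected transiently with the multiplexed reporter library, then dosed for 24 h. Total RNA is reverse-transcribed, amplified, fluorescently end-labeled and HpaI-cut before capillary electrophoresis; activity is fitted bidirectionally against DMSO controls.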

Test [5] can be described thus: ATG_RORE_CIS: Attagene CIS-FACTORIAL HepG2 Assay for human RAR-related Orphan Receptor Element (RORE) (AID 2282959). The note with it: HepG2 Attagene cis-factorial RORE reporter, mRNA; actives raise or lower the signal. Put shortly:
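Cells were HepG2 carrying transfected cis-regulated reporter constructs, dosed for 24 hours. Total RNA was reverse-transcribed and reporter cDNA amplified, fluorescently labeled and sized by capillary electrophoresis. Activity was fitted bidirectionally relative to DMSO.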

Test [6] in a line: ATG_Sox_CIS: Attagene CIS-FACTORIAL HepG2 Assay for human SRY-box transcription factor (SOX) (AID 2282960). The note with it: HepG2 Attagene cis-factorial SOX reporter, mRNA; actives raise or lower the signal. The method, boiled down: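 Transient MRTU transfection of HepG2; 24 h compound incubation; TriZol RNA, oligo(dT) RT, PCR, 6-FAM primer extension, HpaI cut, CE. Bidirectional fit, DMSO = baseline.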

The target of test [7] is Transcription factor Sp1 (Homo sapiens) (UniProt P08047). As to the kind of experiment: ATG_Sp1_CIS: Attagene CIS-FACTORIAL HepG2 Assay for human Specificity Protein 1 (Sp1) (AID 2282961). The following applies: HepG2 Sp1 cis-reporter transcription, actives raise or lower the signal. The method, boiled down:
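Endogenous Sp1 activity was gauged in human liver HepG2 cells bearing transfected reporter units under a cis-regulating promoter. After 24 h dosing, reporter mRNA was quantified by RT-PCR with capillary electrophoresis, and activity fitted bidirectionally versus DMSO.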

Test [8] in a line: ATG_SREBP_CIS: Attagene CIS-FACTORIAL HepG2 Assay for human Sterol Regulatory Element Binding (SREBP) (AID 2282962). The following applies: HepG2 Attagene cis-factorial SREBP reporter, mRNA; actives raise or lower the signal. Put shortly: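 mRNA induction of transfected cis-promoter reporters in HepG2 cells, 24 h post-dose. Detection: RT-PCR with 6-FAM-labelled products, HpaI digest, capillary electrophoresis. DMSO served as negative control and baseline.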

In test [9] the target is Signal transducer and activator of transcription 3 (Homo sapiens) (UniProt P40763). As to the kind of experiment: ATG_STAT3_CIS: Attagene CIS-FACTORIAL HepG2 Assay for human Signal Transducer and Activator of Transcription 3 (STAT3) (AID 2282963). The note with it: HepG2, Attagene cis-factorial STAT3 reporter transcription; actives raise or lower the signal. Put shortly: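 Endogenous STAT3-responsive cis-element activity was read in transiently transfected HepG2 cells after 24 h treatment. Reporter transcripts were quantified via RT-PCR and capillary electrophoresis, with DMSO as negative control and bidirectional curve fitting.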

Test [10] in a line: ATG_TA_CIS: Attagene CIS-FACTORIAL HepG2 Assay for human TA Basal Promoter (AID 2282964). The note with it: HepG2 Attagene CIS-factorial TA basal promoter reporter; actives raise or lower the signal. Put shortly: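 Read-out: fluorescent reporter-transcript fragments resolved by capillary electrophoresis after RT-PCR and HpaI digestion. Source: HepG2 cells carrying transiently transfected multi-reporter cis constructs, treated 24 h. Endpoint fitted bidirectionally relative to DMSO.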

Test [11] can be described thus: ATG_TCF_b_cat_CIS: Attagene CIS-FACTORIAL HepG2 Assay for human T-Cell-Factor with beta-catenin (TCF/b-cat) (AID 2282965). The note with it: HepG2 TCF/beta-catenin cis-reporter transcription, actives raise or lower the signal. The method, boiled down:
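Endogenous TCF/LEF activity read as reporter transcript level via RT-PCR and capillary electrophoresis fluorescence in transfected HepG2, 24 h exposure; gain or loss of signal fitted against DMSO controls.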

A short description of test [12]: ATG_TAL_CIS: Attagene CIS-FACTORIAL HepG2 Assay for human TAL Basal Promoter (AID 2282966).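 Note: background control endpoint measuring basal TAL promoter reporter mRNA not a specific factor.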 The note with it: HepG2 Attagene cis-factorial TAL promoter reporter; actives raise or lower the signal. Put shortly: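 RT-PCR plus capillary electrophoresis quantifies reporter mRNA induction in transiently transfected HepG2 cells after 24 h chemical treatment. DMSO serves as negative control and baseline for bidirectional fitting.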

Test [13] can be described thus: ATG_TGFb_CIS: Attagene CIS-FACTORIAL HepG2 Assay for human Transforming Growth Factor (TGF) (AID 2282967). The note with it: HepG2 Attagene CIS TGFb reporter, mRNA transcription; actives raise or lower the signal. The method, boiled down: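 Transient MRTU transfection of HepG2 (FuGene 6). Dose 24 h. TriZol RNA, oligo(dT) RT, PCR, 6-FAM primer extension, HpaI cut, CE. Bidirectional fit, DMSO = baseline.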

Test [14] is described as follows: ATG_VDRE_CIS: Attagene CIS-FACTORIAL HepG2 Assay for human Vitamin D Receptor Element (VDRE) (AID 2282968). The following applies: HepG2 VDRE cis-reporter transcription, actives raise or lower the signal. Put shortly: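 Reporter mRNA induction, quantified by capillary electrophoresis of fluorescently labelled RT-PCR products, was read 24 h after dosing HepG2 cells carrying transiently transfected cis-regulated reporter units; gain or loss relative to DMSO.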

The target in test [15] is Nuclear receptor subfamily 1 group I member 3 (Homo sapiens) (UniProt Q14994). Put plainly: ATG_CAR_TRANS: Attagene TRANS-FACTORIAL HepG2 Assay for human Constitutive Androstane Receptor (CAR) (AID 2282969; active = hit-call score of the fitted dose curve at least 0.9, where 1 is the maximum;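 note: activators raise reporter mRNA above DMSO so AC50 marks induction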). The note with it: HepG2 Attagene TRANS-FACTORIAL CAR reporter. The method, boiled down:
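Readout is reporter mRNA induction, quantified by fluorescent primer extension and capillary electrophoresis after RT-PCR. Cells were HepG2 transiently carrying chimeric NR-Gal4 constructs with GAL4-UAS reporters, treated for 24 h; activity scored upward from DMSO.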

The target in test [16] is Estrogen receptor (Homo sapiens) (UniProt P03372). Put plainly: ATG_ERa_TRANS: Attagene TRANS-FACTORIAL HepG2 Assay for human Estrogen Receptor alpha (ERa) (AID 2282970; active = hit-call score of the fitted dose curve at least 0.9, where 1 is the maximum). The following applies: HepG2 Attagene TRANS ERa GAL4 reporter, mRNA. The method, boiled down:
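Cells: HepG2, transiently transfected. Construct: GAL4-UAS reporter units regulated by exogenous NR-Gal4 chimeras. Time: 24 h. Detection: reporter mRNA by RT-PCR, capillary electrophoresis, fluorescence. Baseline: DMSO, upward fitting.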

The target of test [17] is X-box-binding protein 1 (Homo sapiens) (UniProt P17861). As to the kind of experiment: ATG_Xbp1_CIS: Attagene CIS-FACTORIAL HepG2 Assay for human X-box Binding Protein 1 (XBP1) (AID 2282972). The following applies: HepG2 XBP1 cis-element reporter, Attagene multiplex; actives raise or lower the signal. Put shortly:
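Fluorescence-labelled cDNA fragments from reporter transcripts, separated by capillary electrophoresis, give the signal. Source: HepG2 cells transfected with promoter-driven reporter units, harvested 24 h post-dose. DMSO served as reference for bidirectional curve fitting.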

Test [18] is described as follows: ATG_M_19_TRANS: Attagene TRANS-FACTORIAL HepG2 Assay for M19 Transcription Factor (Internal Marker) (AID 2282974; active = hit-call score of the fitted dose curve at least 0.9, where 1 is the maximum). The note with it: HepG2 Attagene TRANS-FACTORIAL M19 internal marker reporter. Put shortly:
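Cells: human HepG2, transiently transfected with multiplexed reporter transcription units. Exposure: 24 h. Detection: RT-PCR of reporter mRNA with capillary electrophoresis. Analysis: gain-of-signal vs DMSO.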

The nature of test [19]: ATG_GAL4_TRANS: Attagene TRANS-FACTORIAL HepG2 Assay for GAL4 (Internal Marker) (AID 2282976; active = hit-call score of the fitted dose curve at least 0.9, where 1 is the maximum). The following applies: HepG2 Attagene TRANS GAL4 internal marker reporter. The method, boiled down: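 In transfected human HepG2 liver cells dosed 24 h, GAL4 reporter mRNA serves as a baseline marker. Detection by RT-PCR with fluorescent capillary electrophoresis, activity fitted upward relative to DMSO.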

SMILES strings stand for the structures. Records with an inconclusive call do not appear. Active and inactive are the calls of the source. Rule for the calls, unless noted: active = hit-call score of the fitted dose curve at least 0.9, where 1 is the maximum; inactive = score below 0.9.

Signal transducer and activator of transcription 3 (Homo sapiens), sequence (P40763 whole entry, looked up): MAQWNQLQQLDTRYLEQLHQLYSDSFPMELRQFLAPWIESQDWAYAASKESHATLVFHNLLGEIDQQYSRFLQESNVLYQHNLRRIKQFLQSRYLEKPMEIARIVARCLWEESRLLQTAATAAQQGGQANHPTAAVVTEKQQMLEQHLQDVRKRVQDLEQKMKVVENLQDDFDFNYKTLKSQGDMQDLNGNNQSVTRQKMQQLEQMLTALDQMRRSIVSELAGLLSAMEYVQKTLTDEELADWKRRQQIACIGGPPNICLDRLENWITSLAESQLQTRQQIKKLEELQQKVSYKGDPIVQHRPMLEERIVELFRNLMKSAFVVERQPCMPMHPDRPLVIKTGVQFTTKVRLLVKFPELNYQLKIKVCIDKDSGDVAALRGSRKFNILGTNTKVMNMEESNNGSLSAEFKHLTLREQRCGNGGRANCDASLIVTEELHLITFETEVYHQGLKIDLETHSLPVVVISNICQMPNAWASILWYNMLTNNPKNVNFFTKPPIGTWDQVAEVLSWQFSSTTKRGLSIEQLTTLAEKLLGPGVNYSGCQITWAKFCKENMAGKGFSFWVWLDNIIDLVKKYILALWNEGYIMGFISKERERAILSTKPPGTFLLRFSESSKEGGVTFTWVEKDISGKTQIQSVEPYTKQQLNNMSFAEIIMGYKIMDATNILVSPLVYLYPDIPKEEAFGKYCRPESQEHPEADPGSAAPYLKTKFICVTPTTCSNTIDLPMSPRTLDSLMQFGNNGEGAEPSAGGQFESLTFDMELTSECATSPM
Paired box protein Pax-6 (Homo sapiens), sequence (P26367 whole entry, looked up): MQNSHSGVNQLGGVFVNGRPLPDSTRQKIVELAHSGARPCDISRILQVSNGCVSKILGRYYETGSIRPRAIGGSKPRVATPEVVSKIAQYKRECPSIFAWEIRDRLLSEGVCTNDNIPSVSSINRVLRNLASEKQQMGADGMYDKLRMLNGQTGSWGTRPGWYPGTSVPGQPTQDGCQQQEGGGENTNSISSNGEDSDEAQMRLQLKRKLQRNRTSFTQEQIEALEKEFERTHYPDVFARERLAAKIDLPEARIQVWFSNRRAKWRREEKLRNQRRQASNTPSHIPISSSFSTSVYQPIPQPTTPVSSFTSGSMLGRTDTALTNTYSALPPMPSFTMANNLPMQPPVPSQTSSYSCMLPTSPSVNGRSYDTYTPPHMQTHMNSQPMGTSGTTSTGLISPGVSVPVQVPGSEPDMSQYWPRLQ
Transcription factor Sp1 (Homo sapiens), sequence (P08047 whole entry, looked up): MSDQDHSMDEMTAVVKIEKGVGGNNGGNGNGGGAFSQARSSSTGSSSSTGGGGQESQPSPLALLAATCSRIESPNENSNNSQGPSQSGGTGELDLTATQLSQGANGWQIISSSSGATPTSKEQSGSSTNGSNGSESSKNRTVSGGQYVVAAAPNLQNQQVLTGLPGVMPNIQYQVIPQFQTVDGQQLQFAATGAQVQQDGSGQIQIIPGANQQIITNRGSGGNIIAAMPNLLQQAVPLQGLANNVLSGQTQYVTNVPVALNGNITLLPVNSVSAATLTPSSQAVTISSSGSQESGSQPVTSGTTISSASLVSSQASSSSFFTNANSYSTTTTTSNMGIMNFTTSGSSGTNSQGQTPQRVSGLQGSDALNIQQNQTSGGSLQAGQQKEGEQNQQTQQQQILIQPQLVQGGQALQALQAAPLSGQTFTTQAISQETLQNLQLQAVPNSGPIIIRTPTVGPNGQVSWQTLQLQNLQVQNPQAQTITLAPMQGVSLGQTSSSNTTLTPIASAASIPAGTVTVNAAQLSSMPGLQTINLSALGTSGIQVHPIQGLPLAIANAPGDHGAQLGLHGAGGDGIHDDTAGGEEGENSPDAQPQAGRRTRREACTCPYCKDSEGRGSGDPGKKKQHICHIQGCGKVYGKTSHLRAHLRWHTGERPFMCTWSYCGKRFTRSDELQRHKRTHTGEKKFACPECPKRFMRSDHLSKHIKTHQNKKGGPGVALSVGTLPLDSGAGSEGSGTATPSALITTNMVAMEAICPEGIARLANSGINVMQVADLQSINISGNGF
X-box-binding protein 1 (Homo sapiens), sequence (P17861 whole entry, looked up, the tested form may be a part): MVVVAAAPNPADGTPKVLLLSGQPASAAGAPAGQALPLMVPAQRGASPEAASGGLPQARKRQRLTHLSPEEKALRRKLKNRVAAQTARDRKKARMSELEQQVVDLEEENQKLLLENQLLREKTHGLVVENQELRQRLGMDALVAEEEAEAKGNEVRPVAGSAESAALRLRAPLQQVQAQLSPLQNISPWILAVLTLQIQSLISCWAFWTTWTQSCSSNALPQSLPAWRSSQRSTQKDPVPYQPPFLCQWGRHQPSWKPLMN
Estrogen receptor (Homo sapiens), sequence (P03372 whole entry, looked up, the tested form may be a part): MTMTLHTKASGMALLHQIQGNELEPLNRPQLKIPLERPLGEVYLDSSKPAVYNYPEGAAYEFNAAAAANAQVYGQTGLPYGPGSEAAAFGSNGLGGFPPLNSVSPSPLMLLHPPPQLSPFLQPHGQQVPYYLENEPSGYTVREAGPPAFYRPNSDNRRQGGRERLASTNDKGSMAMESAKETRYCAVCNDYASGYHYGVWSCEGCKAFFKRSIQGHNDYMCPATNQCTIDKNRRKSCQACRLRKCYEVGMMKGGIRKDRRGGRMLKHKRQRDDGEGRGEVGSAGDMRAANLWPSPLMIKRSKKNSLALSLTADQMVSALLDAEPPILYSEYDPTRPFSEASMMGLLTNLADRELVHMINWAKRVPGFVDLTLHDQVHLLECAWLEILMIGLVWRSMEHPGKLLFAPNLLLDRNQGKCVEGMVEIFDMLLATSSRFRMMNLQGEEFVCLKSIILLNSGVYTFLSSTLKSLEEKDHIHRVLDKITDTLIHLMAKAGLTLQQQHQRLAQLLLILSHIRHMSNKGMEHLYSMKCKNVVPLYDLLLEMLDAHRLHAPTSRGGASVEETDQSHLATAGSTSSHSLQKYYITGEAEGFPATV
Nuclear receptor subfamily 1 group I member 3 (Homo sapiens), sequence (Q14994 whole entry, looked up, the tested form may be a part): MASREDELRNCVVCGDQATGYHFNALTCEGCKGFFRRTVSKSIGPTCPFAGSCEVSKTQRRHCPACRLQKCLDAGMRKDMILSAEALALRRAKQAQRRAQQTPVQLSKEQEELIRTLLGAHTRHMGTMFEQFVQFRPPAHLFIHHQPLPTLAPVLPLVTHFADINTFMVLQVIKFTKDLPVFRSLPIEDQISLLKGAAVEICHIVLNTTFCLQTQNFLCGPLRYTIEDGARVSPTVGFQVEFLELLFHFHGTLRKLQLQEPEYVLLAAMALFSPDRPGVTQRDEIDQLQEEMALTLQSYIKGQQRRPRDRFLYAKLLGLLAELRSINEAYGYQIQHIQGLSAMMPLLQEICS

For `CC(=O)OC1CCCCC1C(C)(C)C` (centres undefined), the result in test [1], in test [2], in test [3], in test [4], in test [5] and in test [6] was inactive. Further, the molecule was called inactive in test [7], in test [8], in [9], in [10], in test [11] and in test [12]. The molecule was called inactive in test [13], in [14], in test [15], in [16], in test [17] and in test [18]. In test [19], the molecule was classed as inactive.

Consider `CC(=O)OCCc1ccccc1`, for which the outcome in [1], in [2], in test [3], in [4], in test [5] and in [6] was inactive. Also, the result in test [7], in test [8], in test [9], in [10], in test [11] and in test [12] was inactive. Besides, the call in test [13], in [14], in test [15], in test [16] and in test [17] was inactive.

As to `O=C(Cl)c1ccc(C(=O)Cl)cc1`, the result in test [1], in test [2], in [3], in [4], in test [5] and in test [6] was inactive. Further, the molecule was classed as inactive in [7], in test [8], in test [9], in test [10], in test [11] and in test [12]. For the same molecule, the molecule was classed as inactive in test [13], in test [14], in test [15], in [16], in [17] and in test [18]. In test [19], the molecule was classed as inactive.

With `O=C(O)CC(C(=O)O)S(=O)(=O)O` (centres undefined), the outcome in test [1], in [2], in [3], in [4], in test [5] and in test [6] was inactive. Also, the molecule was classed as inactive in test [7], in [8], in test [9], in test [10], in test [11] and in [12]. Also, the outcome in test [13], in test [14], in test [15], in test [17], in test [18] and in test [19] was inactive.

Usually AC50 stands for the midpoint of the concentration-response curve, whichever way the signal moves. As for `CC(CC=O)CC(C)(C)C` (centres undefined), the result in test [1], in test [2], in [4], in [5], in test [6] and in test [7] was inactive. Besides, the molecule was classed as inactive in test [8], in test [9], in [10], in test [11], in test [12] and in [13]. Moreover, the call in test [14], in test [15], in test [16], in test [18] and in test [19] was inactive. For the same molecule, the AC50 in test [3] was 8.08 µM (active).

Regarding `CC(=O)CCC1=C(C)CCCC1(C)C`, the outcome in test [1], in test [2], in test [4], in [5], in test [6] and in test [7] was inactive. Further, the call in test [8], in test [9], in [10], in test [11], in [12] and in test [13] was inactive. Further, the molecule was classed as inactive in test [14], in [15], in [17] and in test [18]. The results for the AC50 in test [3] and in [16] were 4.36 µM (active) and 13 µM (active), respectively.

As for `Cc1ccc2c(c1)CCCN2`, the result in [1], in test [2], in [4], in test [5], in test [6] and in test [7] was inactive. The outcome in [8], in test [9], in [11], in test [12], in [13] and in [15] was inactive. Also, the call in [16] and in test [17] was inactive. Moreover, in [3], the AC50 is 65.1 µM (active).
